Test results reported in PubChem BioAssay AID651599 (National Center for Advancing Translational Sciences (NCATS), 2012).
Results filed as inconclusive are left out. Entries that show only a call come without a potency. Activity calls are given as the source filed them. The call rests on the fitted dose curve; in most records, active means well fitted inhibition curve with a large enough effect; inconclusive means small, poorly fitted or top-dose-only effect; inactive means no such curve, though single readings can be large or run the other way.

These compounds were tested against Tumor susceptibility gene 101 protein (Homo sapiens) (UniProt Q99816) (assay: qHTS Assay for Iinhibitors of HIV-1 Budding by Blocking the Interaction of PTAP/TSG101: Hit Validation in TR assay). Conditions: Tsg101 binding domain + Texas Red-labeled PTAP peptide, fluorescence polarization, 20 min; series mostly up to 57.5 µM.
Chain of Tumor susceptibility gene 101 protein (Homo sapiens) (Q99816 whole entry, looked up, the tested form may be a part): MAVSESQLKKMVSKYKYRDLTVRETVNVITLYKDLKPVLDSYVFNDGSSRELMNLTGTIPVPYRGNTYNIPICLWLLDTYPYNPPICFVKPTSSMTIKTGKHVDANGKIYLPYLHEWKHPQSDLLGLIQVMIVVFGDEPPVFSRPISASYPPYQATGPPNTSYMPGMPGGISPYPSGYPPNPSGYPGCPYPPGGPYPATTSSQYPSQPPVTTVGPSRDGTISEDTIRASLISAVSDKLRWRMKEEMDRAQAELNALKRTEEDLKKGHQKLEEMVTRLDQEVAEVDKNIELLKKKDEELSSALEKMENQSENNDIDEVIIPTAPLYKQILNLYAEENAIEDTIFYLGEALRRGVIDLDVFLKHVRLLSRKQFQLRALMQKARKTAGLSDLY
Source text: Stages of the HIV-1 replication cycle, specifically virus assembly and release, provide underexploited targets for the development of novel antiviral inhibitors. The late stages of HIV-1 replication are mediated by the Gag precursor protein, Pr55Gag. Expression of Pr55Gag is both necessary and sufficient for the production of virus-like particles from Gag-expressing cells. The Gag protein hijacks key host proteins involved in endocytic machinery of the host cell to promote endosomal processing and viral budding. The budding process requires a direct interaction between a […] (PTAP) motif in the p6 domain of Gag and the cellular endosomal sorting protein known as Tsg101. In this way, the Gag PTAP motif promotes the host cells to recruit viral particles to the plasma membrane where the new viral particles are released, effectively turning the host cells into viral factories. A fluorescence anisotropy assay has been developed to quantitatively measure the PTAP-Tsg101 interaction which can be used to screen for inhibitors of this interaction.
This hit validation assay is similar to the primary assay but uses the Texas Red label instead of FITC.
NIH Molecular Libraries Probe Production Network [MLPCN]
NIH Chemical Genomics Center [NCGC]
PI Name: Dr. Eric Freed, NCI
Two uL of the Tsg101 binding domain in buffer (10 mM HEPES pH 7.5; 0.15 M NaCl, 0.01% Tween 20; 3 mM EDTA;0.1 mM TCEP) was dispensed into Greiner black MB 1536-well plates (final concentration 10 uM). Then, 23 nL of compounds or DMSO were delivered to each well using a pin tool. Finally, 2 uL of a TR-labeled peptide containing the PTAP motif (1) in the same buffer was dispensed (50 nM final concentration) and the binding was allowed to proceed for 20 min. at r.t. Fluorescent polarization was determined using TR excitation and polarized emission filters on a Perkin Elmer Viewlux.
Keywords: Tsg101, PTAP, Gag, HIV, fluorescent polarization, MLSMR, MLPCN, NIH Roadmap, qHTS, NCGC
Potency means the concentration at half of the fitted maximal effect.

Structure (SMILES)	Potency
O=C(NC1CCCC1)c1cccc2c1C(=O)c1ccc(N3CCCCC3)cc1S2(=O)=O	inactive
CCN1C(=O)c2cccc3c(N)ccc(c23)C1=O	inactive
CCOc1ccc2nc3cc(NCc4ccc(OC)cc4)ccc3c(N)c2c1	inactive
O=C(CN1C(=O)c2ccccc2S1(=O)=O)Nc1ncc(Cl)cc1Cl	inactive
Cc1c2cc(O)c(=O)cc-2oc2cc(O)c(O)cc12	inactive
CCOc1ccc(NC(=O)c2ccc3c(c2)CCN3S(C)(=O)=O)cc1	inactive
Cn1c(=O)c2[nH]c(COc3ccccc3)nc2n(C)c1=O	inactive
Cn1cc(/C=C2\SC(=S)N(NC(=O)c3ccccc3)C2=O)c2ccccc21	inactive
O=C1Nc2ccc(Cl)cc2C12Nc1ccccc1-c1nnc(SCc3ccccc3F)nc1O2 (stereo not given)	inactive
CC1CCN(c2ccc3c(c2)S(=O)(=O)c2cccc(C(=O)NCc4cccc(F)c4)c2C3=O)CC1	inactive
Cc1ccc(CNC(=O)C2CCCN(S(=O)(=O)c3c(C)[nH]c(=O)[nH]c3=O)C2)cc1 (stereo not given)	inactive
CCOC(=O)c1cc2n(c1/N=C/N(C)C)-c1ccccc1C2=O	inactive
COc1ccc(C(=O)c2sc3nc(C)cc(-c4cccs4)c3c2N)cc1	inactive
CN1C(=O)c2cccc3c(N)ccc(c23)C1=O	inactive
CCc1cccc(CC)c1NC(=O)CSc1nnc(C2CC2)n1C	inactive
CCNc1cccc2c1C(=O)N(C)C2=O	inactive
COc1cccc2c1C(=O)c1c(O)c3c(c(O)c1C2=O)C[C@@](O)(C(C)=O)C[C@@H]3O[C@H]1C[C@H](N)[C@H](O)[C@H](C)O1	20.6 µM (active)
Cc1c2ccccc2nc2c(F)c(NC(C)C)c(F)c(F)c12	inactive
CC(=O)c1ccc2c(c1)c(C#N)c1ccccc1[n+]2[O-]	inactive
CCCCCCn1c(=O)[nH]c2nc3cc(N)ccc3nc2c1=O	inactive

Structure (SMILES)	Potency
O=C1/C(=C/c2cccc(F)c2)Oc2cc(O)ccc21	inactive
CC1=CC(=C(C#N)c2nc3ccccc3s2)C=C(C)N1c1ccc(F)cc1F	inactive
O=c1[nH]c(S)c(/C=C2\C=Nc3ccccc32)s1	inactive
CCOC(=O)Cn1c(=NC(=O)c2ccc([N+](=O)[O-])s2)sc2ccccc21	inactive
COc1cccc(NC(=O)/C(C#N)=C/c2ccc(-c3ccc(C)cc3)o2)c1	inactive
O=C1N=C(N2C=CC(=C3C=CNC=C3)C=C2)/C(=C/N=NC(=O)c2ccccc2O)S1	inactive
CN1CC=C2C(C#N)=C(N)C(C#N)(C#N)[C@H](c3ccoc3)[C@H]2C1	inactive
COc1ccc2c(C#N)c3ccccn3c2c1	inactive
CC1(C)CC(=O)C2=C(C1)OC(N)=C(C#N)[C@@H]2c1ccccc1[N+](=O)[O-]	inactive
Cn1c(=O)c(N)c2c3c(c(Br)ccc31)C(=O)c1ccccc1-2	18.3 µM (active)
COc1ccc(NC(=O)c2cccc(-c3ccc(O)cc3)c2)cn1	inactive
Cn1c(=O)c2nc3ccc(NC(=O)C(F)(F)F)cc3nc2n(C)c1=O	inactive
Cc1cccc(CCNC(=O)c2sc3nc4n(c(=O)c3c2C)CCCC4)c1	inactive
Cc1ccc2nc(-c3ccco3)c(Nc3ccccc3)n2c1	inactive
O=C(O)[C@@H]1[C@H]2C[C@H]3c4[nH]c5ccccc5c4CCN3C[C@@H]2CC[C@@H]1O	13 µM (active)
Nc1c(C(=O)c2cccs2)sc2nsc(SCCN3CCCCC3)c12	inactive
Nc1nnnn1/N=C/c1cc(Cl)cc(Cl)c1O	inactive
Cc1ccc(C2C3CN(C(C)C)CC=C3C(C#N)=C(N)C2(C#N)C#N)cc1 (stereo not given)	inactive
CCc1cccc2cc3c(N)c(C(=O)Nc4ccc(S(=O)(=O)N5CCCC5)cc4)sc3nc12	inactive
OCCN(CCO)c1nc(N2CCCCC2)c2nc(N(CCO)CCO)nc(N3CCCCC3)c2n1	inactive
